These results are taken from PubChem BioAssay.

Molecules are shown by their SMILES.

This assay can be described thus: compound effects on differentiated 3T3-L1 adipocyte viability – cell-based, 3T3-L1 adipocytes, calcein-AM fluorescence, 48 h, basal, profiling panel (AID 1163). Further: test concentration not given here. The note with it: 3T3-L1 adipocytes viability, higher = more signal.
Consider `CC1CC/C=C\[C@H]2OC34C=CCN(C(C)C)C(=O)[C@H]3N(CCO)C(=O)[C@@H]4C2C(=O)O1` (stereo partly specified), for which the z-score was 0.668. As for `C=C(/C(=C/C[C@H](OC(=O)c1ccncc1)c1ccc(CO)o1)c1cnc2ccccc2c1)C(C)C`, the z-score is 0.521. In the case of `Cc1ccc(F)cc1S(=O)(=O)N[C@@H]1CCN(Cc2ccc(Br)cc2)C1`, the z-score is -1.01. For the compound `CN1C2C=C(CCCO)C(C3C(=O)N(C(N)=O)C(=O)C32)C1C1CC1` (stereo unspecified), the z-score was -0.0683. In the case of `Cc1ccc(S[C@]2(C(=O)O)CC(=O)N(C3CCCCC3)[C@@H]2c2ccc(CO)cc2I)cc1`, the z-score is 0.505.

On to `COCCOC(=O)N1C(=O)[C@@]2(c3cc(C#CC4(O)CCCCCC4)ccc31)[C@H](C(=O)N1CCc3cc(OC)c(OC)cc3C1)[C@H]1C(=O)O[C@H](c3ccccc3)[C@H](c3ccccc3)N1[C@@H]2c1ccc(OCCO)cc1`, for which the z-score was 0.172. Take `COC(=O)[C@@]1(Cc2ccc(OC)cc2)[C@H]2c3cc(C(=O)N4CCCC4)n(CCc4c[nH]c5ccc(O)cc45)c3C[C@H]2CN1C(=O)c1ccccc1`: the z-score was -0.226.

For `CN(C)C(=O)[C@]1(CCC(=O)OC(C)(C)C)N=C(c2ccc(OCCCO)cc2)O[C@@H]1c1ccccc1CN=[N+]=[N-]`, the z-score is 0.911. Next, `CCOC(=O)C1=CC[C@@H](c2ccccc2)N(S(=O)(=O)c2ccc(C)cc2)[C@H]1c1ccccc1`: -1.5. With `NC(=O)[C@H]1[C@@H]2C(=O)O[C@@H](c3ccccc3)[C@@H](c3ccccc3)N2[C@@H](c2ccc(OCCO)cc2)[C@]12C(=O)Nc1ccc(C#CCCO)cc12`, the z-score was 0.272. The same measure for `CCCCCCCCCC(O)C1C=CC2C(=O)N(c3ccccc3)C(=O)C2N1Nc1cc(OC)c(OC)c(OC)c1` (stereo unspecified): 0.614; for `COc1cc(OC)c(C(O)C2C=CC3C(=O)N(Cc4ccccc4)C(=O)C3N2n2cnnc2)cc1Br` (stereo unspecified): 0.767; for `O=C1O[C@@H](c2ccccc2)[C@@H](c2ccccc2)N2[C@@H](c3ccc(OCCO)cc3)[C@]3(C(=O)Nc4ccc(C#CC5=CCCCC5)cc43)[C@@H](C(=O)NC[C@H](O)c3ccccc3)[C@H]12`: 1.49.

`CC(C)[Si](C#CCCCC#N)(O[C@H](c1ccccc1)c1cn(Cc2ccccc2)nn1)C(C)C`: the z-score is -0.454.

On to `CC1=C2[C@@H](CCc3ccccc3)OB(O)C[C@@H]2[C@@H]2C(=O)N(C)C(=O)[C@@H]2C1`, for which the z-score is 0.417.

With `COc1ccc([Si](C)(C)[C@H]2[C@H](CC(=O)N(CCO)Cc3ccccc3)O[C@@]3(C(=O)N(C)c4c(Br)cc(C)cc43)[C@@H]2C)cc1`, the z-score is -0.346.

For `C=CC[C@@]1(C(=O)NCCCOC)N=C(c2ccc(OCCCO)cc2)O[C@@H]1c1ccccc1N=[N+]=[N-]`, the z-score was 0.0373. `COC(=O)C(CC#Cc1ccc2c(c1)[C@]1(C(=O)N2)[C@H](c2ccc(O)cc2)N2[C@H](c3ccccc3)[C@H](c3ccccc3)OC(=O)[C@H]2[C@@H]1C(=O)NC[C@H](O)c1ccccc1)C(=O)OC`: the z-score was -0.909. Turning to `COc1ccc([Si](C)(C)[C@H]2[C@H](CC(=O)N3Cc4ccccc4C[C@H]3CO)O[C@@]3(C(=O)N(Cc4ccc(N5CCOC5=O)cc4)c4ccccc43)[C@@H]2C)cc1`, the z-score was 1.35. Consider `COC(=O)c1c(CC[C@@H](CO)NC(=O)N[C@@H](C)Cn2cc(-c3ccccn3)nn2)oc(C(C)=O)c1C(=O)OC`, for which the z-score was 0.526. On to `COCC(=C=CC[C@H](O)c1ccc(OCCO)cc1)CCO`, for which the z-score is 0.156. As for `N[C@@H](Cc1ccccc1)C(=O)NCc1cn(Cc2ccccc2)nn1`, the z-score is 0.0811. The same measure for `CCOC(=O)C[C@H]1[C@H](OC(=O)Cc2ccc3c(c2)OCO3)[C@@H](NC(=O)c2ccc3ccccc3n2)c2cc(OCCCO)ccc2N1C(=O)c1ccccc1`: 0.288. The same measure for `CC(CO)N1C(=O)[C@]2(C)C3C(=O)OCCC/C=C\[C@H]3OC23C=CCN(c2ccc(Cl)cc2)C(=O)[C@@H]13` (stereo partly specified): -0.329. Regarding `CC(=O)NCCCC[C@@H]1NC(=O)[C@@H]2C[C@H](C(=O)NCCCCCN)[C@H](c3ccc(O)cc3)N2C1=O`, the z-score is 0.42. In the case of `COC(=O)[C@@]1(Cc2ccccc2)[C@H]2c3cc(C(=O)N(C)C)n(Cc4ccc(C)o4)c3C[C@H]2CN1C(=O)c1ccccc1`, the z-score was 0.827. Consider `CCCC[C@@H](O)C1=C(COc2ccccc2)C[C@H]2C(=O)N(Cc3ccccc3)C(=O)[C@H]2[C@H]1CO`, for which the z-score is -0.0277. Regarding `COC(=O)C1(CC(C)C)C=C2C(=C(c3ccccc3)C(=O)C2C)CN1` (stereo unspecified), the z-score was -0.16. The same measure for `COc1ccc(CCNC(=O)[C@@]2(c3ccc([N+](=O)[O-])cc3)CC(=O)N(C3CCCCC3)[C@@H]2c2ccc(CO)cc2)cc1`: 0.414.

Take `COCCCNC(=O)[C@@]1(Sc2ccc(C)cc2)CC(=O)N(C2Cc3ccccc3C2)[C@@H]1c1ccc(CO)cc1`: the z-score was 0.544. The same measure for `CS(=O)(=O)CCOC(=O)C1=CC(c2ccc(CO)cc2)=CC(C2CC2)N(Cc2sc3ccccc3c2Cl)C=C1C(=O)OCCS(C)(=O)=O` (stereo unspecified): -0.716; for `C=CCOC(=O)[C@@H]1[C@H]2C(=O)O[C@H](c3ccccc3)[C@H](c3ccccc3)N2[C@H](c2ccc(OCCOC(=O)[C@@H]3C[C@@H]4C(=O)N[C@@H](CCCC[N+](C)(C)C)C(=O)N4[C@@H]3c3ccc(O)cc3)cc2)[C@@]12C(=O)Nc1ccc(I)cc12`: 0.751. The same measure for `OCCCC1=CC(c2ccc(CN3CCCC3)cc2)N(Cc2cc3c(cc2Br)OCO3)CC1` (stereo unspecified): 1.07. `CC(c1ccccc1)C(O)C1C=CC2C(=O)N(C)C(=O)C2N1Nc1ccccc1` (stereo unspecified): the z-score was -0.856.

In the case of `CC(C)N1C(=O)C[C@@](C(=O)O)(c2ccc([N+](=O)[O-])cc2)[C@H]1c1ccc(CO)cc1`, the z-score was -0.246. As to `CCCC#C[Si](O[C@H](CC)c1cn([C@H](C)c2ccccc2)nn1)(C(C)C)C(C)C`, the z-score is -0.374.
